According to article PMC5540273 (PLoS ONE, 2017):
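Also: KINOMEscan kinase panel screen.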

The molecules below were run on EPHB1. Conditions: concentration: 1 μM, replicates: in singlicate; n = 1.
With Cc1cccc(-c2nc(Nc3cccc(C(N)=O)c3)c3ccccc3n2)n1 [GW876019] the “%Inh” value was 9%.
In the case of CC(C)(C)c1ccc(C(=O)Nc2cn3cc(-c4cccnc4)ccc3n2)cc1, the “%Inh” value is reported as 19%.
With Clc1cc(Cl)cc(Nc2ccnc(Nc3cc(Cl)cc(Cl)c3)n2)c1 [GSK175726] the “%Inh” value was 1%.
For COc1ccc(CNC(=O)NC2CCN(c3ccnc(Nc4cc(OC)c(OC)c(OC)c4)n3)C2)cc1 (stereo not drawn) [GSK1379748], the “%Inh” value was 20%.
Fc1cccc(COc2nnc(-c3ccc4c(c3)CCO4)o2)c1 was tested, and the “%Inh” value was 20%.
With CN1C(=O)C(Nc2ccc(Cl)c(C(=O)O)c2)=C(c2ccc(Cl)cc2)C1=O [SB-404290] the “%Inh” value was 9%.
Cn1cncc1-c1ccc2ncnc(Nc3ccc(OCc4ccccc4)cc3)c2c1 [GW320571] was tested, and the “%Inh” value was 6%.
In the case of Nc1ncnc2[nH]c(-c3ccccc3)nc12 [AH5015], the “%Inh” value is reported as 0%.
For Cc1nnc(-c2ccc3occ(-c4ccc(S(C)=O)cc4)c3c2)[nH]1 (stereo not drawn), the “%Inh” value was 0%.
Fc1cc(Cl)ccc1Nc1ccnc2cc(I)ccc12 [GW551191] was tested, and the “%Inh” value was 32%.
With CC(C)(C)c1ccc(C(=O)Nc2cn3cc(Cl)ccc3n2)cc1 the “%Inh” value was 0%.
With C[C@@H]1CCCCN1c1cc(-c2ccc3c(N)n[nH]c3c2)nc(N)n1 [GSK2258759] the “%Inh” value was 12%.
In the case of Cc1cccc(-c2nc(Nc3ccc4[nH]ncc4c3)c3ccccc3n2)n1 [GW857175], the “%Inh” value is reported as 11%.
Cc1cccc(-c2cc(Nc3ccncc3)c3ccccc3n2)n1 [GSK223675] was tested, and the “%Inh” value was 4%.
In the case of COc1cc2nccc(Nc3ccc(NC(=O)c4ccc(C)cc4)c(O)c3)c2cc1OC.Cl [GW440132], the “%Inh” value is reported as 6%.
